# From ChEMBL document CHEMBL3988442, “University of Dundee, Small-Polar-MMV Screening Library” (2021)
# For some of these results: Results with a measured potency or affinity are listed apart.
# Tests used:
# Design in all cases: scale not given: direction of the effect not stated beside the values
# [1] = molecular target: Protein translocase subunit SecA (Escherichia coli (strain K12)) (UniProt P10408); assay: Assay to Identify E. coli SecA ATPase Inhibitors; type: functional; conditions: 30 µM
# Sequence of Protein translocase subunit SecA (Escherichia coli (strain K12)) (P10408 whole entry): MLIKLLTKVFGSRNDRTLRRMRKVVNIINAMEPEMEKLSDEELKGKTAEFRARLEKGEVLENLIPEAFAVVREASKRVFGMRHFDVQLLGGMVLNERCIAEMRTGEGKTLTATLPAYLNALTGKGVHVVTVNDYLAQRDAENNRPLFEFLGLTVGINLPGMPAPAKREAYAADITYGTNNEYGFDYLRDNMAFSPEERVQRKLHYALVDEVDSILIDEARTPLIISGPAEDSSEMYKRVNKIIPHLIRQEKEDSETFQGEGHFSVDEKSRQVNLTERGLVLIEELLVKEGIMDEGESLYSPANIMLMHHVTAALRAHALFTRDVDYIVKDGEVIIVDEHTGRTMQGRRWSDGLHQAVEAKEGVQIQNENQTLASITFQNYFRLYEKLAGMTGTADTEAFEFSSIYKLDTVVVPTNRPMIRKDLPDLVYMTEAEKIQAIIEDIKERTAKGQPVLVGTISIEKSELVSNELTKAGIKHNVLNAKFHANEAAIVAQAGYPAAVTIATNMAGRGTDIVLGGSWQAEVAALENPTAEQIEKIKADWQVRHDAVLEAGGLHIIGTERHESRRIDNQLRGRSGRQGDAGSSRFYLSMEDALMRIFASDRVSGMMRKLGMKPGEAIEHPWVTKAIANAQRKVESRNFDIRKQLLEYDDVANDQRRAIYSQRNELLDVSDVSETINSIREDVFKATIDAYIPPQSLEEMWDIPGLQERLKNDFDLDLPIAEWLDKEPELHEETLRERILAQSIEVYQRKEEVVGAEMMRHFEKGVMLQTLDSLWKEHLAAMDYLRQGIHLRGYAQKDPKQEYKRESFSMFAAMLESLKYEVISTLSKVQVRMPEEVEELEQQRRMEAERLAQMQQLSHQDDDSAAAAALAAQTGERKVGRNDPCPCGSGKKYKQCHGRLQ
# [2] = molecular target: T1, Ubiquitin-activating enzyme e1, putative (Leishmania donovani (strain BPK282A1)) (UniProt E9BSI1); assay: Leishmania donovani Ubiquitin Activating Enzyme (LdE1); type: functional; conditions: 30 µM
# T1 sequence (whole entry): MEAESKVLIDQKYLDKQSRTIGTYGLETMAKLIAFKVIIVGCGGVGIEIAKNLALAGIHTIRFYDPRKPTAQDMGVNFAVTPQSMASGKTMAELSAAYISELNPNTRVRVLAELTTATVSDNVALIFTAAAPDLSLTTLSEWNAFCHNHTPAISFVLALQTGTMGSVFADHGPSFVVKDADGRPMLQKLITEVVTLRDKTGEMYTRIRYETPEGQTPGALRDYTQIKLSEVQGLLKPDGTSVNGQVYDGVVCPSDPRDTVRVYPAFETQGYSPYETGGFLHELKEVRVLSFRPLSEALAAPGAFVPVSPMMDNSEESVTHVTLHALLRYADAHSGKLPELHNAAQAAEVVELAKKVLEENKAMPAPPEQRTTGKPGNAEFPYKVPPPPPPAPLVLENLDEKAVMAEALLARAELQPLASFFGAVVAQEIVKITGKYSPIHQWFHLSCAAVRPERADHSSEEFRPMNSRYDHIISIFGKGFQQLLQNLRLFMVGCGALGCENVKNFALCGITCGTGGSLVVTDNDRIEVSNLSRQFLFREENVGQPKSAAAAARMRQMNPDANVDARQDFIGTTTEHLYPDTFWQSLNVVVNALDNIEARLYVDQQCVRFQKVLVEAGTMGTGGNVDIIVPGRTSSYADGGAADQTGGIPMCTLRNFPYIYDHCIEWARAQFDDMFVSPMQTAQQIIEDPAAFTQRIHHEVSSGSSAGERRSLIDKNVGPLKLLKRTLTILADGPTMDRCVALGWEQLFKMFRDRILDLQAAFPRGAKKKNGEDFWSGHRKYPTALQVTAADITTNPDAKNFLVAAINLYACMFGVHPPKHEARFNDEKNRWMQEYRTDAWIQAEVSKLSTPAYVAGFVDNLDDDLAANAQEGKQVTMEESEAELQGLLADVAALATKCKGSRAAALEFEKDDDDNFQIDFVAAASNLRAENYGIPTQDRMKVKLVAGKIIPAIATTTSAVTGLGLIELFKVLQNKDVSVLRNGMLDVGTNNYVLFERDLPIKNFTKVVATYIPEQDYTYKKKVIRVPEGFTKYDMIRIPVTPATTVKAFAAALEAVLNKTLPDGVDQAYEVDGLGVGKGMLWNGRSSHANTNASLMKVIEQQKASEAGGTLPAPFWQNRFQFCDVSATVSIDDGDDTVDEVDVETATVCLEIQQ
# [3] = molecular target: T2, Aspartate--tRNA(Asp/Asn) ligase (Mycobacterium tuberculosis (strain ATCC 25618 / H37Rv)) (UniProt P9WFW3); assay: Assay for Asp RNA synthetase-1 from Mycobacterium tuberculosis; type: functional; conditions: 30 µM; note: in the data most compounds retested in dose-response had high values
# T2 sequence (whole entry): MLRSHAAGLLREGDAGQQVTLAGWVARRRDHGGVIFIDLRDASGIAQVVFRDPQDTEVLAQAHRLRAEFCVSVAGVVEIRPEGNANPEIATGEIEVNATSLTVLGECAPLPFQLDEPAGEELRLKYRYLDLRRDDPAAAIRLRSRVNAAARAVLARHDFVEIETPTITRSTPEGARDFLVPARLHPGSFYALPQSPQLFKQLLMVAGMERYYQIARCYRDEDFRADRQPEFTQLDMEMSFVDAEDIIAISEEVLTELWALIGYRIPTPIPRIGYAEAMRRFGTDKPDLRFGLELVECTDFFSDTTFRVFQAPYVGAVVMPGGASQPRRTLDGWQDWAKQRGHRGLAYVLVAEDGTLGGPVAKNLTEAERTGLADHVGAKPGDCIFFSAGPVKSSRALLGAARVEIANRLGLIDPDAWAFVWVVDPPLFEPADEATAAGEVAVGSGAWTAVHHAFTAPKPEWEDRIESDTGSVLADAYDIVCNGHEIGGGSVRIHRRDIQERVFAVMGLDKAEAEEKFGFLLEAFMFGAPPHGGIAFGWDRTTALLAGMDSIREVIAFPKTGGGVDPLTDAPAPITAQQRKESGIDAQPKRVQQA
# [4] = molecular target: AMP-activated protein kinase, AMPK (Homo sapiens) (UniProt P54646+O43741+P54619+Q9UGJ0+Q9Y478+Q13131+Q9UGI9); assay: AMP-dependent Kinase enzyme assay. An in vitro enzyme assay that detects ADP turnover that is directly proportional to AMPK activity. This uses naive AMPK that is activated during the assay with MK-8722; type: functional; conditions: 30 µM
# [5] = molecular target: Sialic acid-binding Ig-like lectin 9 (Homo sapiens) (UniProt Q9Y336); assay: Hs-Siglec9 ALPHAscreen SOP 20170721; conditions: 10 µM
# Sequence of Sialic acid-binding Ig-like lectin 9 (Homo sapiens) (Q9Y336 whole entry): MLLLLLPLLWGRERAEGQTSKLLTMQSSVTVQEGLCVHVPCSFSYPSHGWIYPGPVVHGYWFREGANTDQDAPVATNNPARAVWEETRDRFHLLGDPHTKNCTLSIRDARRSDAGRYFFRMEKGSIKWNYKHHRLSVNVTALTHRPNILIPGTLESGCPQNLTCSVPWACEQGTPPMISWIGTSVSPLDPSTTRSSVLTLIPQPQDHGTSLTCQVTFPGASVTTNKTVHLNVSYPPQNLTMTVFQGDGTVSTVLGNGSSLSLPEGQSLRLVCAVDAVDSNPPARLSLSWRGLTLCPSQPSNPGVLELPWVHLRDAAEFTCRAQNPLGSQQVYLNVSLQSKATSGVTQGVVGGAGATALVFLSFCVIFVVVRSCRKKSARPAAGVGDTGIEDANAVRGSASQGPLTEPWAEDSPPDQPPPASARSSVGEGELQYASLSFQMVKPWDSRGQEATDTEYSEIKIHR
# Trypanosoma cruzi = assay: Trypanosoma cruzi phosphomannomutase and mannose-1-phosphate guanylyltransferase assay; type: functional; conditions: 10 µM
# [6] = molecular target: T3, Arginase-2, mitochondrial (Homo sapiens) (UniProt P78540); assay: in vitro enzyme assay to detect the production of urea directly proportional to the activity of Arginase II; type: functional; conditions: 33.3 µM; note: in the data most compounds retested in dose-response had high values
# T3 sequence (whole entry): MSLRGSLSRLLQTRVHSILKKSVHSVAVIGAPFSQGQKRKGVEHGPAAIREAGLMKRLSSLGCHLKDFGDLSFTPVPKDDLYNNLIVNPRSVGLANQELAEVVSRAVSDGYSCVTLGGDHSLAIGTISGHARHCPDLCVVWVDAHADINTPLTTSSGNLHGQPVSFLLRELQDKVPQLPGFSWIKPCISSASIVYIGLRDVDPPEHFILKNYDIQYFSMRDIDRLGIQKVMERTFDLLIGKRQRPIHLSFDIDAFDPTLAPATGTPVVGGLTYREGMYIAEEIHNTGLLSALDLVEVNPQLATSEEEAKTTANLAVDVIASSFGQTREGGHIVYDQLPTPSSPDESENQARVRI
# [7] = molecular target: T4, Proteasome subunit beta (Trypanosoma cruzi) (UniProt O96673); assay: Trypanosoma cruzi proteasome chymotrypsin-like activity (TcProtChymo) assay.; note: in the data most compounds retested in dose-response had high values; type: functional; conditions: 9.37 µM
# T4 sequence (whole entry): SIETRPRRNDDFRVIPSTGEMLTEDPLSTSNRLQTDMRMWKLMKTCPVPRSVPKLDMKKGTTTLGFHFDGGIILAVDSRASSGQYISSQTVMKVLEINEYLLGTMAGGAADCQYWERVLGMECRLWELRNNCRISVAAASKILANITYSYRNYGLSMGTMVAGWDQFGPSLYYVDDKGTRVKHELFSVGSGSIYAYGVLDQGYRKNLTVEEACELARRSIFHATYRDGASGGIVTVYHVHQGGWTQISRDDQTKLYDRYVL
# Homo sapiens = species on record: Homo sapiens; assay: To identify inhibition of the IFN signalling (Jak-Stat) pathway via expression of an eGFP reporter gene under the control of an IFN-stimulated response element (ISRE) containing MxA promoter.; type: functional; conditions: 30 µM
# [8] = molecular target: Shiga toxin 2 (Escherichia coli O157:H7) (UniProt P09385+P09386); assay: E. coli 0.157:H7 Shiga Toxin SOP - stx2 screening assay; type: functional; conditions: 30 µM
# [9] = molecular target: T5, Tyrosyl-tRNA synthetase, putative (Trypanosoma cruzi (strain CL Brener)) (UniProt Q4DSP6); assay: Trypanosoma cruzi tyrosyl tRNA synthetase (TcYRS) _High Tyrosine SOP; type: functional; conditions: 30 µM; note: in the data most compounds retested in dose-response had high values
# T5 sequence (whole entry): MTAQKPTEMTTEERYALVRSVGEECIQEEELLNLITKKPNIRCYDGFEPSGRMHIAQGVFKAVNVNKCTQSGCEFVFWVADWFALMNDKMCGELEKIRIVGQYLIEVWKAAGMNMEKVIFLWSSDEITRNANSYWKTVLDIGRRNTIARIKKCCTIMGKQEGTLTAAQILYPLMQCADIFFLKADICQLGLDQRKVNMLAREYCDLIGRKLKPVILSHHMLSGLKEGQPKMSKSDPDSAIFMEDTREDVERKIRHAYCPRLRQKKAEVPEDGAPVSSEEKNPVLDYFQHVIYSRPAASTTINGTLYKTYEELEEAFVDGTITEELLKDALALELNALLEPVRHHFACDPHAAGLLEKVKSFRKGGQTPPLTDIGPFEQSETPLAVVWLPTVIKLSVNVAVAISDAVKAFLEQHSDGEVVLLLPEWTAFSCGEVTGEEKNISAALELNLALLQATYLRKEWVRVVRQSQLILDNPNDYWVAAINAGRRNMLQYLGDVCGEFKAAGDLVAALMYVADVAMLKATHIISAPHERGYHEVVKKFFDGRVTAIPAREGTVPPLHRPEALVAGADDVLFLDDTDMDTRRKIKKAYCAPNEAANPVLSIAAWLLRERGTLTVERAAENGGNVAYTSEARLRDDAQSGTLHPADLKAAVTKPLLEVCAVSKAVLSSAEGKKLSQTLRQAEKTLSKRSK
# [10] = molecular target: T5, Tyrosyl-tRNA synthetase, putative (Trypanosoma cruzi (strain CL Brener)); assay: Trypanosoma cruzi tyrosyl tRNA synthetase (TcYRS) SOP; type: functional; conditions: 30 µM
# [11] = molecular target: Chromo domain-containing protein 1 (Saccharomyces cerevisiae (strain ATCC 204508 / S288c) (Baker's yeast)) (UniProt P32657); assay: ScCHD-1 Enzyme Inhibition Assay; type: functional; conditions: 30 µM; note: in the data most compounds retested in dose-response had high values
# Sequence of Chromo domain-containing protein 1 (Saccharomyces cerevisiae (strain ATCC 204508 / S288c) (Baker's yeast)) (P32657 whole entry, the tested form may be a part): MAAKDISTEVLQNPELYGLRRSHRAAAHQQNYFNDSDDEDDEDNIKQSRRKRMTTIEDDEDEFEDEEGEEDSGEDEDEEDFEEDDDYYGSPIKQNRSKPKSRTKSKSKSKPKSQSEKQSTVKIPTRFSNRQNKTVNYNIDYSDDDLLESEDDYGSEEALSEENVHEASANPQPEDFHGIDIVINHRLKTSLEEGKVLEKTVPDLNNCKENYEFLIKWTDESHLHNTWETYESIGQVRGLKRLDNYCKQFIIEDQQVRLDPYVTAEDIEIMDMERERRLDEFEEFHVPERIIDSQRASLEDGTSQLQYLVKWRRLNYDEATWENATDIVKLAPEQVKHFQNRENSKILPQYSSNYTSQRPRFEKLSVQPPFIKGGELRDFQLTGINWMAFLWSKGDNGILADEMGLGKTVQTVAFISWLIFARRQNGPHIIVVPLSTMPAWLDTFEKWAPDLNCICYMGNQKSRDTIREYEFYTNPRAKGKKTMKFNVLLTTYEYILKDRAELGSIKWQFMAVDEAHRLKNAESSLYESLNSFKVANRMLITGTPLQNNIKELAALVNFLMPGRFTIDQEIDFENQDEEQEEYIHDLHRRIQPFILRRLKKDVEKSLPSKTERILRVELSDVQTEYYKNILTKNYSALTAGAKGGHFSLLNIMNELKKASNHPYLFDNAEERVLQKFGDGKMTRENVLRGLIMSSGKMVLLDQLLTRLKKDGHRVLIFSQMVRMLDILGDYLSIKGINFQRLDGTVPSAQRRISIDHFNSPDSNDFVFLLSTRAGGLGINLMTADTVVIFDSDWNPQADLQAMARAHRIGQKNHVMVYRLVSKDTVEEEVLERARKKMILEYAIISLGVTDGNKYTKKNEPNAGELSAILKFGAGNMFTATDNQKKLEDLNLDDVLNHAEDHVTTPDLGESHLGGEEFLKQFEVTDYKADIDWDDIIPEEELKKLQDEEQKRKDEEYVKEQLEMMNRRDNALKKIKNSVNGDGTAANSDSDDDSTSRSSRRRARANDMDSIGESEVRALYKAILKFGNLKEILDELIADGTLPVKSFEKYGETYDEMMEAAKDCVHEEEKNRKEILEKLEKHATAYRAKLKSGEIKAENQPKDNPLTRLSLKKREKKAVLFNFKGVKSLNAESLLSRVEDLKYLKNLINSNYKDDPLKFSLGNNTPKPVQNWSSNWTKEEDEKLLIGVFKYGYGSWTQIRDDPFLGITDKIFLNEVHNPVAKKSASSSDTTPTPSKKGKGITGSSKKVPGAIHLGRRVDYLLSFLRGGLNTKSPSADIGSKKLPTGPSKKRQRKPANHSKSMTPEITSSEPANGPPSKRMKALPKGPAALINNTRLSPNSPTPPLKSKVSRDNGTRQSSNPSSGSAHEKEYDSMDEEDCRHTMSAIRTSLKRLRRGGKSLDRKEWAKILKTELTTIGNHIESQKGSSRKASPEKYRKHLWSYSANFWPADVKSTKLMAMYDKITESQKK
SMILES,Percent Effect [1],Percent Effect [2],Percent Effect [3],Percent Effect [4],Percent Effect [5],Percent Effect (Trypanosoma cruzi),Percent Effect [6],Percent Effect [7],Percent Effect (Homo sapiens),Percent Effect [8],Percent Effect [9],Percent Effect [10],Percent Effect [11]
C[C@H]1C[C@@H]2CCN(Cc3ccccn3)C[C@H]2O1,-1.13%,0%,-1.48%,92%,-0.495%,1.27%,1.59%,10.5%,7.67%,-4.58%,-2.16%,-5.13%,-8.15%
CCOCC(O)CN1CCN(C(=O)Cc2ccc(C)nc2)CC1 (stereo unspecified),-0.896%,18.4%,-0.811%,1.93%,7.02%,-3.38%,3.83%,15.9%,10.3%,27%,11.3%,17.1%,-5.52%
O=C(c1cc(-n2cccc2)ccc1Cl)N1CCC2(CC1)OCCO2,-3.83%,7.89%,3.38%,15.4%,-3.27%,-0.876%,-8.28%,15.8%,1.48%,8.93%,2.13%,10.4%,-2.85%
CC(C)CN1CCC2(C1)CN(c1ncccn1)C2,-1.21%,13.3%,3.02%,6.7%,-5.1%,-3.15%,-3.03%,10.3%,5.15%,-15.1%,5.32%,11.5%,-4.75%
COc1ccc(CN2C[C@@H]3OCCN(c4ncccn4)[C@@H]3C2)cc1,1.18%,0%,3.34%,11.4%,2.48%,-4.13%,2.1%,3.61%,22.3%,-20%,1.06%,-1.28%,0.371%
Cc1noc(C)c1CN1CC[C@H]2C[C@@H](c3nccs3)O[C@@H]2C1,-4.73%,5.41%,3.41%,3.53%,1.06%,0.88%,0.319%,18.1%,4.79%,11.3%,1.08%,7.69%,-0.345%
c1ccc(OC[C@]23COC[C@H]2CN(Cc2ccoc2)C3)nc1,-3.19%,10.7%,-2.04%,-1.7%,1.05%,4.05%,-57.9%,12.1%,-8.07%,-23.7%,3.12%,17.5%,-6.62%
